Records with an inconclusive call do not appear. Unmarked numbers belong to inactive results. Activity calls are given as the source filed them. Calls come from the whole dose curve; as a rule, active = well fitted curve in the direction sought with a large enough effect; inconclusive = small, poorly fitted or top-dose-only effect, or another doubt; inactive = no such curve, though single readings can be large; an effect the other way counts as inactive or inconclusive.
What follows are compounds tested against Aldehyde dehydrogenase, mitochondrial (Homo sapiens) (UniProt P05091) (assay: qHTS for Inhibitors of the Aldehyde Dehydrogenase Family (ALDH2) Primary screen (AID 2061308;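 note: plate controls were vehicle for no effect and reference inhibitor for full effect; nearly all actives have a fitted effect of over 55% in size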)). Details: ALDH2 enzyme inhibition qHTS, 1536-well; series mostly up to 56 µM; activity change, negative = inhibition: at the top concentration.

| SMILES | activity change, negative = inhibition | Potency |
| --- | --- | --- |
| CCN1CCCC1Cn1c(-c2ccccc2)nc2c(N3CCOCC3)nc(C)nc21 (stereo not given) | 9.19% | – |
| CC(=O)Nc1ccc(S(=O)(=O)Nc2nccs2)cc1 | – | inactive |
| Cc1ccc(NS(=O)(=O)c2cc3c(cc2N[C@H](C)CO)NC(=O)CC3)cc1C | 7.62% | – |
| OC[C@H]1O[C@@H](O[C@H]2[C@H](OCCc3ccccc3)O[C@H](CO)[C@@H](O)[C@@H]2O)[C@H](O)[C@@H](O)[C@@H]1O | -5.64% [at 28 µM] | – |
| CCOc1ccccc1-c1nnc2n1N=C(c1cc(OC)cc(OC)c1)CS2 | 12.6% | – |
| O=S(=O)(c1ccc2c(c1)OCCO2)N1CCN(S(=O)(=O)c2ccccc2F)CC1 | 4.92% | – |
| CC(C)(C)OC(=O)NCc1nnc(-c2cc3ccccc3[nH]2)s1 | 0.478% | – |
| Cc1cc2c(s1)c1cnn(Cc3ccccc3)c(=O)c1n2C | 9.33% | – |
| Cc1ccc(-c2cc(C(=O)NC3CCCCC3)c3ccccc3n2)cc1C | -2.04% | – |
| CC1CCC2C(C)(C)C(O)CCC2(C)C12Cc1c(O)cc3c(c1O2)C(N)=NC3 (stereo not given) | 1.87% | – |
| Cc1cc(NC(=O)Nc2nnc(-c3cccnc3)s2)ccc1Cl | – | inactive |
| Cc1cccc(C(=O)NCC(=O)OC(C(=O)Nc2cc(C(F)(F)F)ccc2Cl)c2ccccc2)c1 (stereo not given) | -5.99% | – |
| COc1cccc(-c2csc(NC(=O)c3ccncc3NS(=O)(=O)c3ccc(C)cc3)n2)c1 | -9.15% | – |
| Cc1cc(NC(=O)Nc2nnc(-c3cccnc3)s2)ccc1Br | 8.6% | – |
| Cc1ccc(NS(=O)(=O)c2cc3c(cc2Cl)NC(=O)CO3)cc1Cl | -3.02% | – |
| O=C(Nc1ccc(S(=O)(=O)Nc2nccs2)cc1)c1ccc2ccccc2c1 | -1.51% | – |
| COc1cc(-c2ccc3ncnc(NCc4ccc(C)o4)c3c2)cc(OC)c1OC | -8.53% | – |
| CC1(C)CC(=O)C2=C(C1)NC(Nc1nc3ccccc3o1)=NC21CCCCC1 | 12.8% | – |
| c1coc(-c2ccc3ncnc(NCc4cccs4)c3c2)c1 | -11.6% | – |
| N#Cc1nonc1-c1ccccc1 | 2.03% | – |

| SMILES | activity change, negative = inhibition | Potency |
| --- | --- | --- |
| Cc1nc(N2CCOCC2)c2nc(-c3ccccc3)n(CCCN(C)C)c2n1 | 10.7% | – |
| CN1C(=O)CCc2cc(S(=O)(=O)Nc3ccc(Cl)c(Cl)c3)ccc21 | -18% | – |
| Cc1ccc(-c2ccc(=O)n(CC(=O)N(C)C(C)c3ccco3)n2)cc1 (stereo not given) | -3.05% | – |
| CCCCCN1CCC(C(=O)Nc2ccc([S+](=O)([O-])Nc3nccs3)cc2)CC1 | 19.4% | – |
| C[C@@H]1O[C@@H](O[C@H]2[C@@H](OC(=O)[C@]34CCC(C)(C)CC3C3=CCC5[C@@]6(C)C[C@H](O)[C@H](O[C@@H]7O[C@H](CO)[C@@H](O)[C@H](O)[C@H]7O[C@@H]7OC[C@@H](O)[C@H](O)[C@H]7O)[C@@](C)(C(=O)O)C6CC[C@@]5(C)[C@]3(C)CC4)OC[C@H](O)[C@@H]2O)[C@H](O)[C@H](O)[C@H]1O[C@@H]1OC[C@@H](O)[C@H](O)[C@H]1O (stereo not given in full) | 6.76% [at 11.2 µM] | – |
| COCCCc1cc(F)c(S(=O)(=O)N2CCN(S(=O)(=O)c3ccc4c(c3)OCCO4)CC2)cc1F | 9.81% | – |
| C=C(C(=O)OC[C@H]1O[C@@H](OC(=O)/C=C/c2ccccc2)[C@H](O)[C@@H](O)[C@@H]1O)C(O)CO (stereo not given in full) | -20.5% [at 28 µM] | – |
| O=C(Nc1ccc(Cl)c(Cl)c1)Nc1nnc(N2CCNCC2)s1 | 5.01% | – |
| Cc1ccc(-c2cnn(CC(=O)N(C)C(C)c3ccco3)c(=O)c2)cc1 (stereo not given) | -14.7% | – |
| Cn1c2cc(C#N)sc2c2cnn(Cc3ccc(F)cc3)c(=O)c21 | 10.3% | – |
| COc1cccc(Cn2ncc3c4sc(Br)cc4n(C)c3c2=O)c1 | 2.14% | – |
| C#CCOc1ccc(C(C)=O)cc1-c1nnc2n1N=C(c1ccc(OC)c(OC)c1)CS2 | 3.38% | – |
| Cc1ccc(OCCn2c(CCNC(=O)Cc3ccccc3F)nc3ccccc32)cc1 | 0.912% | – |
| FC(F)Oc1ccc(C2=Nn3c(nnc3-c3ccccc3Cl)SC2)cc1OCC1CC1 | 14.8% | – |
| Cc1ccc(NS(=O)(=O)c2cc3c(cc2N[C@@H](C)CO)NC(=O)CC3)cc1C | -1.47% | – |
| Cc1cc(NC(=O)c2ccc(C)c(Nc3nccc(-c4cccnc4)n3)c2)cc(-n2cnc(C)c2)c1 | -2.26% | – |
| C=C1C(=O)O[C@@H]2C[C@H](C)[C@@H]3CC(=O)C(C)=C3C[C@H]12 | 3.36% | – |
| C=CCNc1oc(-c2cccnc2)nc1C#N | 6.34% | – |
| CC(=O)c1cccc(NC(=O)c2cnn3c(C)cc(C)nc23)c1 | 9.72% | – |
| Cn1nnnc1Sc1ncnc2scc(-c3ccc4c(c3)OCO4)c12 | 5.22% | – |

The compounds below were run against Retinaldehyde dehydrogenase 3 (Homo sapiens) (UniProt P47895) (assay: qHTS for Inhibitors of the Aldehyde Dehydrogenase Family (ALDH1A3) Primary screen (AID 2061315;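 note: plate controls were DMSO vehicle for no effect and reference inhibitor for full effect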)). Details: ALDH inhibition qHTS; series mostly up to 56 µM; activity change, negative = inhibition: at the top concentration.

| SMILES | activity change, negative = inhibition | Potency |
| --- | --- | --- |
| CCN1CCCC1Cn1c(-c2ccccc2)nc2c(N3CCOCC3)nc(C)nc21 (stereo not given) | -2.41% | – |
| CC(=O)Nc1ccc(S(=O)(=O)Nc2nccs2)cc1 | – | inactive |
| Cc1ccc(NS(=O)(=O)c2cc3c(cc2N[C@H](C)CO)NC(=O)CC3)cc1C | -8.3% | – |
| OC[C@H]1O[C@@H](O[C@H]2[C@H](OCCc3ccccc3)O[C@H](CO)[C@@H](O)[C@@H]2O)[C@H](O)[C@@H](O)[C@@H]1O | 3.93% [at 28 µM] | – |
| CCOc1ccccc1-c1nnc2n1N=C(c1cc(OC)cc(OC)c1)CS2 | 7.34% | – |
| O=S(=O)(c1ccc2c(c1)OCCO2)N1CCN(S(=O)(=O)c2ccccc2F)CC1 | 5.36% | – |
| CC(C)(C)OC(=O)NCc1nnc(-c2cc3ccccc3[nH]2)s1 | -1.9% | – |
| Cc1cc2c(s1)c1cnn(Cc3ccccc3)c(=O)c1n2C | -13.4% | – |
| Cc1ccc(-c2cc(C(=O)NC3CCCCC3)c3ccccc3n2)cc1C | -5.45% | – |
| CC1CCC2C(C)(C)C(O)CCC2(C)C12Cc1c(O)cc3c(c1O2)C(N)=NC3 (stereo not given) | 11.7% | – |
| Cc1cc(NC(=O)Nc2nnc(-c3cccnc3)s2)ccc1Cl | – | inactive |
| Cc1cccc(C(=O)NCC(=O)OC(C(=O)Nc2cc(C(F)(F)F)ccc2Cl)c2ccccc2)c1 (stereo not given) | 9.59% | – |
| COc1cccc(-c2csc(NC(=O)c3ccncc3NS(=O)(=O)c3ccc(C)cc3)n2)c1 | 12.7% | – |
| Cc1cc(NC(=O)Nc2nnc(-c3cccnc3)s2)ccc1Br | 11.6% | – |
| Cc1ccc(NS(=O)(=O)c2cc3c(cc2Cl)NC(=O)CO3)cc1Cl | 12.5% | – |
| O=C(Nc1ccc(S(=O)(=O)Nc2nccs2)cc1)c1ccc2ccccc2c1 | 12.8% | – |
| COc1cc(-c2ccc3ncnc(NCc4ccc(C)o4)c3c2)cc(OC)c1OC | 1.5% | – |
| CC1(C)CC(=O)C2=C(C1)NC(Nc1nc3ccccc3o1)=NC21CCCCC1 | 14.1% | – |
| c1coc(-c2ccc3ncnc(NCc4cccs4)c3c2)c1 | -2.83% | – |
| N#Cc1nonc1-c1ccccc1 | 3.41% | – |

| SMILES | activity change, negative = inhibition | Potency |
| --- | --- | --- |
| Cc1nc(N2CCOCC2)c2nc(-c3ccccc3)n(CCCN(C)C)c2n1 | -6.01% | – |
| CN1C(=O)CCc2cc(S(=O)(=O)Nc3ccc(Cl)c(Cl)c3)ccc21 | 9.36% | – |
| Cc1ccc(-c2ccc(=O)n(CC(=O)N(C)C(C)c3ccco3)n2)cc1 (stereo not given) | 3.81% | – |
| CCCCCN1CCC(C(=O)Nc2ccc([S+](=O)([O-])Nc3nccs3)cc2)CC1 | 18% | – |
| C[C@@H]1O[C@@H](O[C@H]2[C@@H](OC(=O)[C@]34CCC(C)(C)CC3C3=CCC5[C@@]6(C)C[C@H](O)[C@H](O[C@@H]7O[C@H](CO)[C@@H](O)[C@H](O)[C@H]7O[C@@H]7OC[C@@H](O)[C@H](O)[C@H]7O)[C@@](C)(C(=O)O)C6CC[C@@]5(C)[C@]3(C)CC4)OC[C@H](O)[C@@H]2O)[C@H](O)[C@H](O)[C@H]1O[C@@H]1OC[C@@H](O)[C@H](O)[C@H]1O (stereo not given in full) | 0.185% [at 11.2 µM] | – |
| COCCCc1cc(F)c(S(=O)(=O)N2CCN(S(=O)(=O)c3ccc4c(c3)OCCO4)CC2)cc1F | -1.92% | – |
| C=C(C(=O)OC[C@H]1O[C@@H](OC(=O)/C=C/c2ccccc2)[C@H](O)[C@@H](O)[C@@H]1O)C(O)CO (stereo not given in full) | 0.419% [at 28 µM] | – |
| O=C(Nc1ccc(Cl)c(Cl)c1)Nc1nnc(N2CCNCC2)s1 | 20.4% | – |
| Cc1ccc(-c2cnn(CC(=O)N(C)C(C)c3ccco3)c(=O)c2)cc1 (stereo not given) | -1.23% | – |
| Cn1c2cc(C#N)sc2c2cnn(Cc3ccc(F)cc3)c(=O)c21 | 0.401% | – |
| COc1cccc(Cn2ncc3c4sc(Br)cc4n(C)c3c2=O)c1 | 1.31% | – |
| C#CCOc1ccc(C(C)=O)cc1-c1nnc2n1N=C(c1ccc(OC)c(OC)c1)CS2 | 17.6% | – |
| Cc1ccc(OCCn2c(CCNC(=O)Cc3ccccc3F)nc3ccccc32)cc1 | 0.934% | – |
| FC(F)Oc1ccc(C2=Nn3c(nnc3-c3ccccc3Cl)SC2)cc1OCC1CC1 | 5.16% | – |
| Cc1ccc(NS(=O)(=O)c2cc3c(cc2N[C@@H](C)CO)NC(=O)CC3)cc1C | -1.96% | – |
| Cc1cc(NC(=O)c2ccc(C)c(Nc3nccc(-c4cccnc4)n3)c2)cc(-n2cnc(C)c2)c1 | 10.9% | – |
| C=C1C(=O)O[C@@H]2C[C@H](C)[C@@H]3CC(=O)C(C)=C3C[C@H]12 | -3.08% | – |
| C=CCNc1oc(-c2cccnc2)nc1C#N | 1.75% | – |
| CC(=O)c1cccc(NC(=O)c2cnn3c(C)cc(C)nc23)c1 | 16.1% | – |
| Cn1nnnc1Sc1ncnc2scc(-c3ccc4c(c3)OCO4)c12 | 2.33% | – |

— PubChem BioAssay (NCATS)
